Targets with a hit are over-represented here; the source holds about 8,800 in all. About 0.5% of all pairs of compound and target were hits. A number with no mark means an inactive call.
Experiments:
Experiment in all cases: log2 fold change, soluble protein after heating vs DMSO (PISA); higher = thermal stabilisation; K562 lysate, 10 uM; active = over 0.2 and 3.5 SD of the protein, either way, in both replicates (recomputed)
[1] = compound: CCCS(=O)(=O)Nc1ccc(F)c(C(=O)c2c[nH]c3ncc(-c4ccc(Cl)cc4)cc23)c1F [vemurafenib]
Outline: (§1)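 Following dounce homogenisation of K562 pellets in PBS pH 7.4 with 1 mM MgCl2, crude extract at 1 mg/mL protein was incubated for 30 min with 10 μM compound. Aliquots were then heated for 3 min over 48°C-58°C and pooled, NP-40 was added to 0.5% at 4°C, and soluble protein was recovered as the supernatant at 21,000xg for 90 min. Channel-sum-equalised TMTpro 16plex LC-MS/MS quantified this protein. Each value, from duplicates, is a log-two fold change in thermal stability relative to solvent controls.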

[2] = compound: CCCS(=O)(=O)Nc1ccc(F)c(C(=O)c2c[nH]c3ncc(Cl)cc23)c1F
Outline: as §1

[3] = compound: CCN(CCCOc1ccc2c(Nc3cc(CC(=O)Nc4cccc(F)c4)[nH]n3)ncnc2c1)CCOP(=O)(O)O [barasertib]
Outline: as §1

[4] = compound: CC[C@@H]1C(=O)N(C)c2cnc(Nc3ccc(C(=O)NC4CCN(C)CC4)cc3OC)nc2N1C1CCCC1
Outline: as §1

[5] = compound: CC[C@@H]1C(=O)N(C)c2cnc(Nc3ccc(C(=O)N[C@H]4CC[C@H](N5CCN(CC6CC6)CC5)CC4)cc3OC)nc2N1C(C)C [volasertib]
Outline: as §1

[6] = compound: CCn1c(C(=O)N(C2CC2)C2CC2)cc2c3c(ncn3C)c(Nc3cc(C)n(C)n3)nc21
Outline: as §1

[7] = compound: CN1CCN(CCOc2cc(OC3CCOCC3)c3c(Nc4c(Cl)ccc5c4OCO5)ncnc3c2)CC1 [saracatinib]
Outline: as §1

[8] = compound: CN1CCN(c2nc(C3=C(c4c[nH]c5ccccc45)C(=O)NC3=O)c3ccccc3n2)CC1 [sotrastaurin]
Outline: as §1

[9] = compound: CCn1cc(-c2ccnc3[nH]c(-c4cccc(CN(C)C)c4)cc23)c(-c2ccc(NC(=O)N(C)C)cc2)n1
Outline: as §1

[10] = compound: CN1CCC(CNc2ccc3ncc(-c4cccc(OC(F)(F)F)c4)n3n2)CC1
Outline: as §1

Chain of UniProt Q9UQ88 (Q9UQ88 whole entry, looked up): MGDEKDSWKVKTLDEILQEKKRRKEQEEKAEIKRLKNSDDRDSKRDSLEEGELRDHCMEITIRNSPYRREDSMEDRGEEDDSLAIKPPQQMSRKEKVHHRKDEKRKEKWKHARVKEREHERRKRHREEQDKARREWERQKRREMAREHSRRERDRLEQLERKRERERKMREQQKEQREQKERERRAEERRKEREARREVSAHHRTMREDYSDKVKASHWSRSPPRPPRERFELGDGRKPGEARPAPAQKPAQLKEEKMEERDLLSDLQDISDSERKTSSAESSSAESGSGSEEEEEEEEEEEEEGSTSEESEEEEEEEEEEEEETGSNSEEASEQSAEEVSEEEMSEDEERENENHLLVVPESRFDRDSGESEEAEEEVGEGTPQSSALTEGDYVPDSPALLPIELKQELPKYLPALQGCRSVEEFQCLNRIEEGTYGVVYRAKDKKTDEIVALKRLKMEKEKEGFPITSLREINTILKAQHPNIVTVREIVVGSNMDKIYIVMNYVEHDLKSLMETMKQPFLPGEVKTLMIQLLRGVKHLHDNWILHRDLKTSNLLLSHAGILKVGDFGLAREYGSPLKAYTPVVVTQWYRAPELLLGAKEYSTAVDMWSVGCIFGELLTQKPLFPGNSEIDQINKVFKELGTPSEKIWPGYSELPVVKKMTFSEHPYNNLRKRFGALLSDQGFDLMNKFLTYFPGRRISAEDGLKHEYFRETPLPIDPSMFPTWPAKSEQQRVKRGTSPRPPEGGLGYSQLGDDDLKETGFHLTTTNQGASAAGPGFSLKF
Chain of UniProt P13994 (P13994 whole entry, looked up): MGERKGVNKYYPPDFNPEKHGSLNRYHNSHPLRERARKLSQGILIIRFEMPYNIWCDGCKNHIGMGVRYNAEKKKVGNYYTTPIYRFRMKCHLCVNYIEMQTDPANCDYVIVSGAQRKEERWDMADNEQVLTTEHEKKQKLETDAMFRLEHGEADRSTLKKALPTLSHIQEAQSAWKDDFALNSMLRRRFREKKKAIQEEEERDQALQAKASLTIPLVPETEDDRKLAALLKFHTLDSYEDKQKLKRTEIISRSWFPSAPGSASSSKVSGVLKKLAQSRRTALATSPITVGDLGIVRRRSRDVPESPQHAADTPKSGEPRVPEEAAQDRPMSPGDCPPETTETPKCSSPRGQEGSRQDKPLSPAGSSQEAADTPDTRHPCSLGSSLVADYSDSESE
Chain of UniProt Q16581 (Q16581 whole entry, looked up): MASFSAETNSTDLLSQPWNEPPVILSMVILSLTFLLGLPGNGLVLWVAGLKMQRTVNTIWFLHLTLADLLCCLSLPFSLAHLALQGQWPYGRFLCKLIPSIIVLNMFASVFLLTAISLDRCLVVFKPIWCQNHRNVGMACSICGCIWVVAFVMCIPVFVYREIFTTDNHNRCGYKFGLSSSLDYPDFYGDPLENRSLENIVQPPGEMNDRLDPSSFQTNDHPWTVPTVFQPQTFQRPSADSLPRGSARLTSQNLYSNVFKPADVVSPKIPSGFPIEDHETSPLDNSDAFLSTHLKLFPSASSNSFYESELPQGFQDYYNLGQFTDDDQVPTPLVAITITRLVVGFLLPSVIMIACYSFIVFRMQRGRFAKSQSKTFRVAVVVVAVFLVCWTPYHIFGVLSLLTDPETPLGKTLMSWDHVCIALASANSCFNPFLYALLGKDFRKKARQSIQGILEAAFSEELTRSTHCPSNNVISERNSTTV
Chain of UniProt Q8IWZ6 (Q8IWZ6 whole entry, looked up): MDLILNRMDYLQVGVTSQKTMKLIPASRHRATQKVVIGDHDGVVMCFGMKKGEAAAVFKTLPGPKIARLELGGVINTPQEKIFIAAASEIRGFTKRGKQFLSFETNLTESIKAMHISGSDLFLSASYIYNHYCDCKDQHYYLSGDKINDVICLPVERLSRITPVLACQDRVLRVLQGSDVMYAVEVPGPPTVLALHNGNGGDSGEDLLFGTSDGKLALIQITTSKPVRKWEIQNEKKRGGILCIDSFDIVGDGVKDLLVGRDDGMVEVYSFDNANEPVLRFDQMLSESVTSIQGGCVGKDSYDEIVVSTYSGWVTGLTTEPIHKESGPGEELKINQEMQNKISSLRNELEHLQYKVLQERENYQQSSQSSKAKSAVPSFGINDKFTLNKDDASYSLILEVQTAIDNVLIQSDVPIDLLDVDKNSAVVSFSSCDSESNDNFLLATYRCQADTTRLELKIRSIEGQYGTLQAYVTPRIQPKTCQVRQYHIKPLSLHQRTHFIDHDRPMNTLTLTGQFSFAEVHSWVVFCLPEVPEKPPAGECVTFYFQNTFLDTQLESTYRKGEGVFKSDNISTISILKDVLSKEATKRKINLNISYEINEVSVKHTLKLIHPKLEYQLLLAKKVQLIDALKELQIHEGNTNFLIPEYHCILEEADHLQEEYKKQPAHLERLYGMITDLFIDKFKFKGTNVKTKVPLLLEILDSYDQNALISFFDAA
Chain of UniProt P30281 (P30281 whole entry, looked up): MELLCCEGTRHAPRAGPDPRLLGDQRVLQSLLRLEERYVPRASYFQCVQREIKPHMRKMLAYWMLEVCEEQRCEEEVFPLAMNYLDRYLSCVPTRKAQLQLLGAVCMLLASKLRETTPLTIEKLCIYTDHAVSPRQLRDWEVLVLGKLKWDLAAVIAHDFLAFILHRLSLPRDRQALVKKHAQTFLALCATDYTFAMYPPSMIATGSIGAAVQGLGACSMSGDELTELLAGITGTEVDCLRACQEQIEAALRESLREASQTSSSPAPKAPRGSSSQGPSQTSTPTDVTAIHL
Chain of UniProt Q6ZRI6 (Q6ZRI6 whole entry, looked up): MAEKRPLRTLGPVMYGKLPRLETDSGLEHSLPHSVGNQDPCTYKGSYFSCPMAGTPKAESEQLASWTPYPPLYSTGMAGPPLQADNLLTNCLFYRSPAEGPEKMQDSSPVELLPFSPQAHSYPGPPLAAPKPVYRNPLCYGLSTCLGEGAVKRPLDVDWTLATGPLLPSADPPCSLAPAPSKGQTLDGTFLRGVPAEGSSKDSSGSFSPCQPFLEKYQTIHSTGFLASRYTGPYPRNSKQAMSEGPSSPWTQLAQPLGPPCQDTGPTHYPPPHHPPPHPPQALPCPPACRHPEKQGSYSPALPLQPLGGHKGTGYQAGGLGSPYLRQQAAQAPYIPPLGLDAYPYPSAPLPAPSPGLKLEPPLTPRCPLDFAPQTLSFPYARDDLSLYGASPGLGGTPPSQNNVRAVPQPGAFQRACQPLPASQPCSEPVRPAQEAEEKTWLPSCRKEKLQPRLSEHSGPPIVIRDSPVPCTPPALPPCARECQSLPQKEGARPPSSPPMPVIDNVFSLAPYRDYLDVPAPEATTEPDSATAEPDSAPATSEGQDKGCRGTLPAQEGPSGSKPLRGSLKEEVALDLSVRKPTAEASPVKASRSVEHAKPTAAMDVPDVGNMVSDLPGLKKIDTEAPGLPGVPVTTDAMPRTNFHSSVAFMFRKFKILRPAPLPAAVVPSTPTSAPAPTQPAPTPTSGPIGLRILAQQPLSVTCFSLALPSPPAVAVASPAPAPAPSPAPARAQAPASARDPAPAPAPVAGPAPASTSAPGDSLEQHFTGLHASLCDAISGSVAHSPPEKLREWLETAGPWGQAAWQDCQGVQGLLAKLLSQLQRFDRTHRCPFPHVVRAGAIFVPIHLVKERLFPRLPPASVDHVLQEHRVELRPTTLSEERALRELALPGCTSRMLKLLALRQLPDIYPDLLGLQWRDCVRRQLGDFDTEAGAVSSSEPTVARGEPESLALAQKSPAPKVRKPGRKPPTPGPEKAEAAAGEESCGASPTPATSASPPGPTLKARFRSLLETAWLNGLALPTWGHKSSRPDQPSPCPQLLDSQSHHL
Chain of UniProt O95260 (O95260 whole entry, looked up): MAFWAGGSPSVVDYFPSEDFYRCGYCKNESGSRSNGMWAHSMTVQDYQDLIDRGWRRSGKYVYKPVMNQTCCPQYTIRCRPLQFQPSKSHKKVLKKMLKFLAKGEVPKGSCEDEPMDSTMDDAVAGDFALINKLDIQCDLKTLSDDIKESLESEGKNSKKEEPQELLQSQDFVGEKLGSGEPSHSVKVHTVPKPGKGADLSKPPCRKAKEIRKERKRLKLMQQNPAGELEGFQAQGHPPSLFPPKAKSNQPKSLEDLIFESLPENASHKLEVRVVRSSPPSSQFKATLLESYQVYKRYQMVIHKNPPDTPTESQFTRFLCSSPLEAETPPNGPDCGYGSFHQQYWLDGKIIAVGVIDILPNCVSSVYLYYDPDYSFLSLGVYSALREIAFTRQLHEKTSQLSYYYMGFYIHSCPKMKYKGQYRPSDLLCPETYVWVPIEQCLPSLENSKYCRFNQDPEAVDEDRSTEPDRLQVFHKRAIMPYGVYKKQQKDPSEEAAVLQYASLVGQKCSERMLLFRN
Chain of UniProt Q9H0Y0 (Q9H0Y0 whole entry, looked up): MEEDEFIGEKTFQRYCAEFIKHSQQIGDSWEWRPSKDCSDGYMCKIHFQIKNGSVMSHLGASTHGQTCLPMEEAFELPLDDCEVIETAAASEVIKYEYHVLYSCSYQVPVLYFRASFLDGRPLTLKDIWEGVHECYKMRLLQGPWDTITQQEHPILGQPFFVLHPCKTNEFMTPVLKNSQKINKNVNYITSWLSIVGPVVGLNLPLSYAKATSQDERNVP
Chain of UniProt Q7Z7K6 (Q7Z7K6 whole entry, looked up): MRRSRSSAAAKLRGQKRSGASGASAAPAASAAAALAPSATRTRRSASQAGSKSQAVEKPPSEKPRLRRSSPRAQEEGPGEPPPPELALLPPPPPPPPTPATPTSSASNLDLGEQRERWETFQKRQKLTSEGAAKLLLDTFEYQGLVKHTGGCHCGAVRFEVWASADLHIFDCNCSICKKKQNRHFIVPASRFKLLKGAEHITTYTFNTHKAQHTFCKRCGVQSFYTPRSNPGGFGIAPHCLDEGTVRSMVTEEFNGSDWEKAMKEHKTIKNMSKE
Chain of UniProt P0DMB2 (P0DMB2 whole entry, looked up): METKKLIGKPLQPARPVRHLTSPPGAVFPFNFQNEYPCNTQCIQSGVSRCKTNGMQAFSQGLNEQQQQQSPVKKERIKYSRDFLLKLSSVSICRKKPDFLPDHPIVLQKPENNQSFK

Target | log2 fold change [1] | log2 fold change [2] | log2 fold change [3] | log2 fold change [4] | log2 fold change [5] | log2 fold change [6] | log2 fold change [7] | log2 fold change [8] | log2 fold change [9] | log2 fold change [10]
C16orf70 (UniProt Q9BSU1) | 0.053 | 0.086 | -0.016 | 0 | -0.038 | 0.018 | -0.037 | 0.031 |  | 
CDK5 (UniProt Q00535) | -0.021 | 0.022 |  | -0.08 | -0.079 | 0.008 | -0.008 | 0.175 | -0.055 | 0.071
CEP41 (UniProt Q9BYV8) | -0.022 | 0.108 | 0.03 | 0.018 | -0.023 |  | -0.032 | 0.03 | 0.02 | -0.009
ATP6V0A2 (UniProt Q9Y487) | -0.035 | 0.013 | 0.037 | 0.071 | 0.005 | 0.017 | -0.007 | 0.029 | -0.117 | 0.14
CAMK1 (UniProt Q14012) | -0.094 |  | 0.027 | 0.106 | -0.018 | -0.06 | -0.061 | -0.016 | -0.095 | 0.272
CACUL1 (UniProt Q86Y37) | 0.04 | 0.053 |  | -0.04 | 0.106 | -0.072 | -0.026 | 0.103 | 0.012 | -0.111
BRAF, A0A2R8Y8E0 | 1.34 |  |  | -0.287 |  |  |  |  |  | 
CARHSP1 (UniProt H3BNU9) |  | 0.032 | 0.246 |  | -0.161 |  |  |  | 0.16 | -0.522
CDC14A isoform 2 (UniProt Q9UNH5) |  | -0.271 |  |  | 0.085 | 0.101 |  | 0.058 |  | 
BUD13 (UniProt Q9BRD0) |  |  | 0.092 | -0.07 |  | -0.037 | 0.096 | 0.025 | 0.076 | -0.064
CEP152 (UniProt O94986) | 0.031 |  | 0.106 | 0.25 |  | 0.008 | 0.051 | -0.039 | -0.009 | 0.272
ATG4D (UniProt Q86TL0) |  |  | -0.074 | 0.055 |  | 0.116 | -0.188 | 0.058 |  | 
CAD (UniProt H7BZB3) | -0.063 |  |  | 0.144 |  |  |  |  | -0.02 | -0.027
CASP7 isoform 3 (UniProt P55210) |  | -0.117 | 0.059 | -0.148 | -0.049 | -0.119 | 0.056 | -0.091 |  | 
CCND3 (UniProt P30281) |  |  | 0.014 | -0.056 |  | -0.112 | 0.086 | 0.016 | -0.116 | 0.075
CASC1 (UniProt Q6TDU7) |  |  | 1.04 |  |  | -0.217 |  |  | 0.034 | 0.006
CDC25A (UniProt P30304) |  | 0.038 |  |  | -0.053 | 0.033 | -0.022 | 0.092 |  | 
BNIP3 (UniProt Q12983) |  | 0.035 | -0.037 | 0.069 | 0.116 | -0.023 | 0.118 | 0.03 | -0.307 | 0.149
BMT2 (UniProt Q1RMZ1) |  |  |  |  |  |  |  |  | 0.004 | 0.096
CEP57L1 (UniProt Q8IYX8) |  |  | -0.06 | 0.227 |  | 0.044 | -0.065 | -0.007 | -0.028 | -0.066
CCP110 (UniProt O43303) | -0.202 |  | 0.07 | -0.141 |  | -0.022 | -0.06 | 0.005 |  | 
CCDC130 (UniProt P13994) |  |  | 0.045 | 0.036 |  | -0.027 |  | 0.147 |  | 
CCAR2 (UniProt G3V119) |  | 0.087 |  |  | -0.074 |  |  |  |  | 

Target | log2 fold change [1] | log2 fold change [2] | log2 fold change [3] | log2 fold change [4] | log2 fold change [5] | log2 fold change [6] | log2 fold change [7] | log2 fold change [8] | log2 fold change [9] | log2 fold change [10]
CAPNS1 (UniProt U3KPR7) |  | -0.125 | 0.424 |  | -0.01 |  |  |  |  | 
ATXN2 (UniProt F8WB06) |  |  |  |  |  |  | -0.088 |  |  | 
CDK5RAP1 (UniProt Q96SZ6) | -0.03 |  | 0.025 | 0.059 |  | 0.035 | 0.026 | -0.037 | 0.023 | 0.026
ATPSCKMT (UniProt Q6P4H8) |  |  | -0.019 | 0.171 |  | 0.077 | 0.053 | -0.007 |  | 
ATG10 (UniProt Q9H0Y0) | 0.026 |  | 0.092 | 0.016 |  | 0.012 | -0.021 | 0.038 | -0.021 | 0.01
CEP295 isoform 3 (UniProt Q9C0D2) |  | -0.058 | -0.039 | 0.052 | 0.043 | -0.028 |  | 0.005 | -0.387 | 0.001
CDAN1 (UniProt H3BPZ6) |  |  |  |  |  |  |  | 0.175 |  | 
C6orf120 (UniProt Q7Z4R8) |  | -0.127 | 0.096 |  | 0.051 |  | 0.004 |  | -0.005 | 0.049
BBS7 (UniProt Q8IWZ6) | 0.375 |  |  | -0.082 |  | 0.026 | 0.217 | 0.044 | -0.255 | 0.067
C15orf39 (UniProt Q6ZRI6) |  |  | -0.012 | -0.047 |  | -0.008 | 0.025 | 0.042 | 0.08 | 0.132
CDK11A (UniProt Q9UQ88) |  | -0.019 | 0.029 |  | -0.135 | 0.047 | -0.069 | -0.026 | 0.127 | -0.099
ATE1 (UniProt O95260) |  | 0.061 | -0.051 |  | 0.002 |  |  | 0.021 | 0.082 | 0.003
C9orf72 (UniProt Q96LT7) |  | -0.03 | -0.091 | 0.034 | 0.088 | 0.022 | 0.082 | 0.011 | -0.065 | -0.015
CHD4, A0A2R8Y521 |  | -0.315 |  | -0.053 | 0.103 | -0.342 | 0.149 |  |  | 
BCORL1 isoform 3 (UniProt Q5H9F3) | 0.123 |  |  | -0.033 |  | -0.018 | -0.082 | -0.099 | -0.546 | 0.344
C8orf88 (UniProt P0DMB2) |  |  | -0.053 |  |  | 0.027 | 0.051 | -0.015 | 0.084 | 0.011
C3AR1 (UniProt Q16581) |  |  | -0.172 |  |  |  |  | -0.004 | -0.664 (active) | -0.286
B3GALT6 (UniProt Q96L58) |  |  | 0.002 |  |  | 0.115 | -0.172 | 0.067 |  | 
CENPV (UniProt Q7Z7K6) | -0.104 |  | 0 | -0.033 |  | 0.19 |  | 0.007 | 0.264 | -0.004
CDCA8 (UniProt Q53HL2) | 0.025 |  | 0.106 | 0.051 |  |  | 0.171 |  | 0.677 (active) | -0.034
CHD9 (UniProt Q3L8U1) | -0.028 |  |  |  |  | -0.139 | 0.114 | 0.17 | 1.88 (active) | -0.122
AVEN (UniProt Q9NQS1) | 0.177 |  | -0.091 | 0.117 |  | -0.025 | 0 | -0.007 | -0.651 (active) | 0.167
BICRA (UniProt Q9NZM4) |  | 0.055 | 0.165 |  | 0.036 | -0.233 | 0.02 | 0 | -0.133 | -0.048
